Only some compounds are listed: those with a hit (about 4.1% of all), similar ones and a draw of the others.
Rv3671c inh: inhibitors of M. tuberculosis serine protease Rv3671c | P9WHR9 | inhibition, % at 5.96 µM | actives 0.048% (n = 320,000) | AID 2606; in the data active = inhibition above about 38%;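 also: extracellular domain of Rv3671c used as enzyme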
Mtb UGM inh: inhibitors of M. tuberculosis UDP-galactopyranose mutase; inhibition, % at 10 µM; P9WIQ1; actives 0.06% (n = 320,000); purified UGM, fluorescence polarization probe displacement; in the data active = inhibition above about 10%, passing the limit was not always enough
Target sequence (P9WIQ1 whole entry, looked up): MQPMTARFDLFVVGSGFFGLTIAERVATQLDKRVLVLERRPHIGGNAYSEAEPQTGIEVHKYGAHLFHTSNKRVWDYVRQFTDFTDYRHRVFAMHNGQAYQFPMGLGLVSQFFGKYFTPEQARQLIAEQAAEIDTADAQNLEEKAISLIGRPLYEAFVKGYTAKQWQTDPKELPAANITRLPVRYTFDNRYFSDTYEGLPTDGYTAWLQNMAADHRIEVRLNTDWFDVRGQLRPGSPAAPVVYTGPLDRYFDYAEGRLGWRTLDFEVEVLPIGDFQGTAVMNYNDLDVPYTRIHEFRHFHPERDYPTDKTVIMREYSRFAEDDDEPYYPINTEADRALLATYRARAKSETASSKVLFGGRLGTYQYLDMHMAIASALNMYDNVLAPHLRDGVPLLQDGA
Mtb FBA inh: Mtb fructose-bisphosphate aldolase inhibition; P9WQA3; purified M. tuberculosis FBA, fluorescence read-out; inhibition, % at 1 µM; actives 2.3% (n = 360,000); AID 588726
RecA intein inh: blocks M. tuberculosis RecA intein splicing; cell-free RecA intein splicing, fluorescence; inhibition, % (no concentration beside the values); actives 0.75% (n = 290,000); in the data active = inhibition above about 30%
GDH-TPI counter-1: counter-screen for M. tuberculosis FBA inhibitors: GDH-TPI coupled enzymes; inhibition, % at 4.8 µM; actives 1.2% (n = 360,000); GDH-TPI coupled enzyme counterscreen, NADH absorbance; in the data active = inhibition above about 30%
Vc quorum ag: induces V. cholerae light production without autoinducers | actives 0.16% (n = 350,000) | activation, % at 18.7 µM | V. cholerae BH1578 lux reporter, luminescence, 6 h; in the data active = activation mostly above about 9.7%, no sharp cut-off
Mtb FBA confirm: confirmation of M. tuberculosis fructose-bisphosphate aldolase inhibitors; shares compounds with Mtb FBA inh; purified M. tuberculosis FBA, fluorescence read-out; inhibition, % at 1 µM; actives 78% (n = 5,600); AID 651616
GDH-TPI counter-2: GDH-TPI inhibition counter-screen for FBA inhibitors; shares compounds with Mtb FBA inh; GDH-TPI coupled enzyme counterscreen, fluorescence; inhibition, % at 1 µM; actives 81% (n = 5,600); in the data active = inhibition above about 10%
Hits are given with their value; – = inactive; · = no result shown; + = active, no number. Rule as the data show it, unless noted: active = inhibition above about 27%; inactive = the rest.

SMILES	Rv3671c inh	Mtb UGM inh	Mtb FBA inh	RecA intein inh	GDH-TPI counter-1	Vc quorum ag	Mtb FBA confirm	GDH-TPI counter-2
CN(C)c1ccc(NC(=O)Nc2ccc3c(c2)c(=O)n(C)n3-c2ccccc2)cc1	·	·	–	·	–	–	·	·
COCC1OC(OC(C)C(O)c2cnc3nc(N)[nH]c(=O)c3n2)C(O)C(OC)C1O (stereo unspecified)	·	·	103	·	–	–	92	66
O=C(OCC#CCSc1nnc(-c2cccc3ccccc23)o1)c1cnc[nH]1	–	–	–	·	–	–	·	·
COC(=O)C1=CN(Cc2ccc(C)cc2)C=C(C(=O)OC)C1c1ccc(F)c(F)c1	–	–	–	–	–	–	·	·
Cc1cc(OC(C)C(=O)NNC(=O)Nc2ccc(F)cc2F)cc(C)c1Cl (stereo unspecified)	–	–	–	–	–	–	·	·
COCCCNC(=S)NCCCNc1nc2cc3c(cc2cc1C#N)OCO3	–	–	72	–	–	–	–	–
COc1ccc(C2C(C(=O)N3CCOCC3)=C(C)NC3=C2C(=O)CC(C)(C)C3)c(OC)c1 (stereo unspecified)	–	–	58	–	–	–	+	+
CCC(C)NCC(=O)Nc1ccc(-c2nc3cc(NC(=O)CNC(C)CC)ccc3o2)cc1 (stereo unspecified)	–	–	99	·	–	–	148	110
O=C(Cc1c(Cl)cccc1Cl)N1CCN(S(=O)(=O)c2cccs2)CC1	–	–	–	·	–	–	·	·
O=S(=O)(O)c1cccc2cccc(Nc3ccccc3)c12	–	–	95	–	31	–	+	+
Cc1nc(NC(=O)c2ccc([N+](=O)[O-])cc2Cl)sc1C(=O)N(C)C	–	–	91	–	–	–	+	162
Cc1sc(-c2cccnc2)nc1OC(=O)C1CC1	–	–	28	–	–	–	+	+
Cc1c(-c2ccccc2)n(O)c(-c2ccc(N(C)C)cc2)[n+]1[O-]	·	·	57	·	–	–	126	109
Cc1ccc(CN(C)C(=O)CCNC(=O)c2ccc(Cl)cc2)o1	·	·	–	·	–	–	·	·
CC(=O)Nc1ccc(S(=O)(=O)Nc2nc3ccccc3nc2Nc2cccc(O)c2)cc1	–	–	75	–	–	–	72	58
O=C(Nc1ccc2c(c1)C(=O)NC2=O)c1ccccc1Cl	–	–	30	–	–	–	–	–
CCCCN(C)C(=O)Cn1nc(-c2ccc(Cl)cc2)ccc1=O	–	–	77.3	–	–	–	45.7	41.0
CCS(=O)(=O)c1cc([N+](=O)[O-])c(Sc2ccccc2NC(C)=O)s1	–	–	–	–	–	–	·	·
COc1ccccc1Cc1c(-c2ccc(OC)c(OC)c2)nc2ccc(C)cn12	·	·	45	·	·	·	119	94
Cn1cc(S(=O)(=O)NC2CCCCC2)c(=O)n(C)c1=O	–	–	–	–	–	–	·	·
C[C@H](CO)N1C[C@H](C)[C@H](CN(C)Cc2ccc(C(=O)O)cc2)OCc2ccccc2-c2c(n(C)c3ccccc23)C1=O	·	·	–	·	–	–	·	·
COc1ccc2nc3oc(C(=O)N4CCC(C(N)=O)CC4)cc3cc2c1	–	–	98	–	–	·	+	154
Cc1ccc2nc(-c3ccc(NC(=S)NCCC(C)C)cc3)sc2c1	–	–	–	–	–	–	·	·
CCCOc1ccc(-c2nnc(-c3ccco3)o2)cc1	–	–	60	–	–	–	50	36
CC(Oc1ccc2c3c(c(=O)oc2c1)CCCC3)C(=O)NCC1CCC(C(=O)O)CC1 (stereo unspecified)	–	–	73	–	–	–	63	57
SMILES	Rv3671c inh	Mtb UGM inh	Mtb FBA inh	RecA intein inh	GDH-TPI counter-1	Vc quorum ag	Mtb FBA confirm	GDH-TPI counter-2
COc1ccc(CN(C)C(=O)C23CC4CC(CC(Cl)(C4)C2)C3)c(OC)c1OC	–	–	–	–	–	–	·	·
Cc1cc(OC(C)C(=O)NCCCn2ccnc2)c2c(C)c(C)c(=O)oc2c1 (stereo unspecified)	–	–	79.3	–	–	–	133.9	99.5
O=C(Nc1ncn[nH]1)c1ccccc1O	–	–	56	–	–	–	+	+
CCC1CC2(C)NC(=O)c3c(sc4c3CC(C)(C)OC4)N2C1=O (stereo unspecified)	·	·	39.1	–	–	–	175.4	111.8
CC1(C(=O)NS(=O)(=O)c2ccccc2Cl)CCN1C(=O)c1ccco1 (stereo unspecified)	·	·	–	·	–	–	·	·
O=C(Cn1cc(C(F)(F)F)ccc1=O)NCc1ccc(F)cc1	–	–	–	–	–	–	·	·
COc1ccc(CCn2c(S)nc3ccccc3c2=O)cc1	–	–	–	–	–	–	·	·
COc1cc(/C=C2\SC(N3CCc4ccccc4C3)=NC2=O)cc(OC)c1OC	–	–	–	–	–	–	·	·
Cc1ccccc1-c1nc2cc(NC(=O)C3CC3)ccc2o1	–	–	107	·	–	–	–	15
CN(C)c1ccc(NC(=S)Nc2ccc3c(c2)c(=O)n(C)n3-c2ccc(C(C)(C)C)cc2)cc1	·	·	–	·	–	–	·	·
CC(C)C(c1nnnn1CCc1ccccc1)N1CCSCC1 (stereo unspecified)	–	–	–	–	–	–	·	·
CCCOc1ccc(-c2nc3c(c(=O)[nH]c(=O)n3Cc3ccccc3)n2CCO)cc1OCC	–	–	38	–	–	–	–	–
O=C(C1CCCN(S(=O)(=O)c2ccc(F)cc2)C1)N1CCCCCC1 (stereo unspecified)	–	–	–	–	–	–	·	·
O=C(c1cc2c(s1)-c1ccccc1OC2)N1CCc2ccccc2C1	–	–	–	–	–	–	·	·
CC(O)(c1cccnc1)c1nc(/C=C/c2ccccc2)cs1 (stereo unspecified)	·	·	–	·	–	–	·	·
COC(=O)c1cc(NC(=O)CC2Oc3ccccc3NC2=O)cc(C(=O)OC)c1 (stereo unspecified)	–	–	40	–	–	–	79	69
CCOC(=O)c1nc2ccccc2c(=O)[nH]1	–	–	–	·	–	–	·	·
O=C(O)c1cc(Cl)c2ccccc2c1O	–	–	40	–	–	·	50	44
CC1(C)CC(=O)C=C(c2ccc3ccccc3c2)C1	–	–	40	·	–	–	–	–
Cn1nnc2c(NCc3ccco3)nccc21	–	–	64	–	–	–	53	43
NC(=O)c1sc2nc(-c3ccco3)ccc2c1N	–	–	53	–	–	32	+	+
O=[N+]([O-])c1ccc(C[n+]2c(-c3ccccc3)cc(-c3ccccc3)cc2-c2ccccc2)cc1	–	–	67	–	–	–	+	+
COC(=O)Cn1cc(/C=C2\C(=O)NC(=O)N(c3ccccc3)C2=O)c2ccccc21	–	–	–	–	–	–	·	·
CCCc1cc(=O)oc2cc(C)cc(OC(C)C(=O)NCc3cccnc3)c12 (stereo unspecified)	–	–	70	–	–	–	–	–

Screening results (PubChem BioAssay)
